This note sets out measurements from PubChem BioAssay (NCI).

Common to all, as to experiment: NCI-60 one-dose screen, 48 h (100 = growth as untreated, 0 = no growth, -100 = all killed)
Settings in all cases: 10 µM unless noted

Experiment [1] relates to SK-MEL-2 melanoma.
Experiment [2] deals with EKVX NSCLC.
The test system of experiment [3] is SN12C renal.
In experiment [4] the test system is UO-31 renal.
Experiment [5] relates to TK-10 renal.
The subject of experiment [6] is ACHN renal.
The subject of experiment [7] is A498 renal.
Experiment [8] has as its system CCRF-CEM leukemia.
Experiment [9] has as its system MOLT-4 leukemia.
Experiment [10] has as its system SR leukemia.

Molecules are shown by their SMILES. About 83,000 compounds went through this panel and 20% of them were active in at least one assay; those are over-represented in the sample as a whole.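 For each line, cells grew in 96-well plates with the test compound present at a single concentration for 48 hours.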 Unmarked numbers belong to inactive results. Calls of active or inactive are those of the source. How the source made its calls: active means growth percent below 10; inactive means the rest.

With `CCN(CC)c1ccc2c(c1)Oc1nc(N)c(C#N)c(N)c1C2Sc1ccc(OC)cc1` (stereo not given), the growth in experiment [1] was -61.2% (active); in [2], 4.46% (active); in experiment [3], 4.18% (active); in experiment [4] it was -44.7% (active); in experiment [5] it was 23.1%; in experiment [6] it was 32.2%. In addition, the growth in [7] was 106%; in [8], 0.612% (active); in [9] it was 2.47% (active); in [10], -9.3% (active).
As to `C=C(C)[C@@H]1CC[C@]2(C(=O)N=C=S)CC[C@]3(C)[C@H](CC[C@@H]4[C@@]5(C)CCC(=O)C(C)(C)[C@@H]5CC[C@]43C)[C@@H]12`, the growth in [1] was 27.3%; in experiment [2], 32.4%; in experiment [3], 19.2%; in experiment [4], 34.8%; in experiment [5] it was 42.3%; in experiment [6], 27.6%. The growth in experiment [7] was 25.3%; in experiment [8] it was 28.1%; in experiment [9], 25.6%; in experiment [10], 27.6%.
As for `CC(C)NS(=O)(=O)c1cccc(-c2ccc3c(=O)n(CCCN)c4c(c3c2)C(=O)c2ccccc2-4)c1`, the growth is 111% in experiment [1]; 100% in [2]; 113% in experiment [3]; 93.2% in [4]; 96.8% in [5]; 101% in experiment [6]. For the same compound, the growth in experiment [7] is 103%; in experiment [8], 88.2%; in [9], 95.6%; in experiment [10] it was 77.6%.
Regarding `C=C(C)[C@@H]1CC[C@]2(C(=O)OCCCC[P+](c3ccccc3)(c3ccccc3)c3ccccc3)CC[C@]3(C)[C@H](CC[C@@H]4[C@@]5(C)CC[C@H](OC(=O)C(Cl)Cl)C(C)(C)[C@@H]5CC[C@]43C)[C@@H]12`, the growth in experiment [1] was -67.5% (active); in [2], -13.3% (active); in experiment [3], -62.2% (active); in experiment [4], -51% (active); in experiment [5] it was -36.2% (active); in experiment [6], -39.6% (active). For the same compound, the growth in experiment [7] was -58.9% (active); in [8], 0.798% (active); in [9] it was -45% (active); in experiment [10], -34% (active).
For the compound `C=C1C(=O)O[C@H]2[C@H]1CC/C(COC(=O)Nc1nc3ccccc3[nH]1)=C\CC[C@@]1(C)O[C@@H]21`, the growth is 68.1% in experiment [1]; 58.7% in [2]; 67.4% in experiment [3]; 43.1% in experiment [4]; 46.3% in [5]; 32.5% in experiment [6]. Moreover, the growth in [7] is 102%; in experiment [8] it was 6.53% (active); in [9], 45.9%; in [10], 16.2%.
For the compound `C=C1C(=O)O[C@H]2[C@H]1CC/C(COC(=O)CCC(=O)OC/C1=C/CC[C@@]3(C)O[C@H]3[C@H]3OC(=O)C(=C)[C@@H]3CC1)=C\CC[C@@]1(C)O[C@@H]21`, the growth in [1] was 60.8%; in experiment [2], 44.5%; in [3] it was 5.32% (active); in experiment [4] it was 0.355% (active); in experiment [5] it was 25%; in [6], -21.8% (active). The growth is 114% in [7], -8.57% (active) in [8], 1.24% (active) in experiment [9] and 0.484% (active) in [10].
In the case of `C=C1C(=O)O[C@H]2[C@H]1CC/C(COC(=O)c1cc3ccccc3o1)=C\CC[C@@]1(C)O[C@@H]21`, the growth in [1] was -34.7% (active); in [2], -26.4% (active); in [3] it was -1.94% (active); in experiment [4] it was 3.76% (active); in experiment [5] it was 39.2%; in [6], 7.04% (active). The growth is 103% in [7], 1.96% (active) in [8], -9.79% (active) in experiment [9] and -1.95% (active) in [10].
Regarding `COCCOCCOCc1n(Cc2ccc3ccccc3n2)c2ccccc2[n+]1Cc1ccc2ccccc2n1`, the growth in [1] is -8.51% (active); in experiment [2], 71.6%; in experiment [3], 11.4%; in experiment [4] it was 67.3%; in experiment [5] it was 37.6%; in experiment [6], 97.6%. In addition, the growth was 78.1% in experiment [7], 31.6% in experiment [8], 26.3% in experiment [9] and 9.58% (active) in [10].
As to `COc1cc(-c2csc(NC(=O)Nc3ccc(Cl)cc3)n2)cc(OC)c1OC`, the growth is 29.3% in experiment [1]; 26% in experiment [2]; 27.5% in experiment [3]; 16.9% in experiment [4]; 26.6% in [5]; 18.3% in experiment [6]. The growth is 21.7% in experiment [7], 6.31% (active) in experiment [8], -17% (active) in experiment [9] and 33.7% in experiment [10].
Take `O=C(Nc1ccc2ncnc(Nc3cccc(C(F)(F)F)c3)c2c1)c1cccs1`: the growth in experiment [1] was 90.7%; in experiment [2], 32.5%; in experiment [3] it was 68.5%; in experiment [4], 51.1%; in experiment [5], 47.4%; in experiment [6], 47.4%. Further, the growth in experiment [7] is 18.9%; in [8], 37.2%; in experiment [9] it was 17.6%; in [10], 33.8%.
Consider `COc1ccc(Nc2cc(NC(=O)CNc3cc(OC)c(Cl)c(OC)c3Cl)ncn2)cc1`, for which the growth was 84.8% in experiment [1]; 72.2% in experiment [2]; 89.2% in [3]; 59.6% in experiment [4]; 93.1% in experiment [5]; 78.8% in experiment [6]. Moreover, the growth in experiment [7] was -1.25% (active); in [8], 89.3%; in experiment [9], 52.2%; in [10], 78.1%.
`O=CN1N=C(c2ccc(F)cc2)CC1c1cccc(Nc2ccnc3cc(C(F)(F)F)ccc23)c1` (stereo not given): the growth in [1] was 54.2%; in [2], 50.6%; in experiment [3], 81%; in experiment [4], 44.6%; in experiment [5], 62.7%; in experiment [6] it was 54.4%. Moreover, the growth was 49.6% in [7], 44.8% in experiment [8], 23.1% in [9] and 20.2% in experiment [10].
